# Measurements taken from paper PMC7862700, “An all-to-all approach to the identification of sequence-specific readers for epigenetic DNA modifications on cytosine”.
# What was measured:
# Assay in all cases: DAPPL (digital affinity profiling via proximity ligation, sequencing); 10 mM Tris-HCl pH 7.5, 50 mM NaCl, 1 mM DTT, 4% glycerol, room temperature, 30 min; GST-TFs on glutathione beads, 16-mer random dsDNA library, 0.1% formaldehyde crosslink after washing; high values mean tight binding
# FLI1 = biological target: T1, FLI1 (Homo sapiens, UniProt Q01543 1-452); details: protein: recombinant; tags: N-terminal GST; dsDNA, one strand shown
# T1 sequence: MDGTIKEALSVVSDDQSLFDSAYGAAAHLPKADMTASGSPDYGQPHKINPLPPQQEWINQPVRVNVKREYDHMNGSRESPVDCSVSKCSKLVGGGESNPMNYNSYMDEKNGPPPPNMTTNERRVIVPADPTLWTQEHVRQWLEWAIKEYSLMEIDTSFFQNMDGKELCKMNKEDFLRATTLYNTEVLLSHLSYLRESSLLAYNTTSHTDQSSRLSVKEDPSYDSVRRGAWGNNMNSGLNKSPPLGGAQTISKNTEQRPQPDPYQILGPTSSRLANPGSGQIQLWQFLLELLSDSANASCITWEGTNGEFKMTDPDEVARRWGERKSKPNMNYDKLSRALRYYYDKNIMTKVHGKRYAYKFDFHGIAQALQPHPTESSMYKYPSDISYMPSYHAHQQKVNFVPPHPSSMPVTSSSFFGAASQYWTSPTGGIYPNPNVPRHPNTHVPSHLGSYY
# Method in brief: (§1)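 Pools were built from human transcription factors expressed in yeast as GST fusions, captured on glutathione beads and DNA-barcoded, along with a tag-only sample. Incubation with 200 nmole of a 16-mer random double-stranded DNA library lasted 30 min at room temperature in Tris/NaCl/DTT/glycerol buffer, and was followed by washing, 0.1% formaldehyde crosslinking, proximity ligation, PCR amplification and Illumina NextSeq500 sequencing. Binding signal is the quotient of each hexamer's read frequency for a factor and its frequency for the tag-only sample.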
# ELK1 = biological target: T2, ELK1 (Homo sapiens, UniProt P19419 1-428); details: protein: recombinant; tags: N-terminal GST; dsDNA, one strand shown
# T2 sequence: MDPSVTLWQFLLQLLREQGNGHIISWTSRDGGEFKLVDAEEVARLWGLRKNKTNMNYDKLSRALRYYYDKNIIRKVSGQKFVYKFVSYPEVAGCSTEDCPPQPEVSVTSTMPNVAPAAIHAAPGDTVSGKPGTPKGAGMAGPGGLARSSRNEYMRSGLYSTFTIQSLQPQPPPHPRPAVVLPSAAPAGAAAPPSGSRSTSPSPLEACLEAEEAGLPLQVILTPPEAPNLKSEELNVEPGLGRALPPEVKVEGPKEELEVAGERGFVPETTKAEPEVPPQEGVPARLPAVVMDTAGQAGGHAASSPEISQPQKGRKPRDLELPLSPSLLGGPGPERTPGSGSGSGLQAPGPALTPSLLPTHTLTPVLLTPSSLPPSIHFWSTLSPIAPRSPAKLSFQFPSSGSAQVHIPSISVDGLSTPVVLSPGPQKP
# Method in brief: as §1
# GABPA = biological target: T3, GABPA (Homo sapiens, UniProt Q06546 1-454); details: protein: recombinant; tags: N-terminal GST; dsDNA, one strand shown
# T3 sequence: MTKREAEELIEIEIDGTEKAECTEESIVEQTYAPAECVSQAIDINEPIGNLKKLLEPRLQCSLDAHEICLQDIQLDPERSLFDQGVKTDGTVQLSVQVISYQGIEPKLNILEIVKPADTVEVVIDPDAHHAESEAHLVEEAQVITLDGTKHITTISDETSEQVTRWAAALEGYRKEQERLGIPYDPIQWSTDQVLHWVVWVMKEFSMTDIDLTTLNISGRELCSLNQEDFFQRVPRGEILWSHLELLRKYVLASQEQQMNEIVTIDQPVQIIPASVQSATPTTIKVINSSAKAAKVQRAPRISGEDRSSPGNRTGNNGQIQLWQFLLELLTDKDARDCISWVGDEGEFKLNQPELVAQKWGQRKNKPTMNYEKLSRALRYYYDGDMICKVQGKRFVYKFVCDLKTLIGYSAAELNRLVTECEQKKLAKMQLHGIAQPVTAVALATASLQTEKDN
# Method in brief: as §1
# ERG = biological target: T4, ERG (Homo sapiens, UniProt P11308 1-479); details: protein: recombinant; tags: N-terminal GST; dsDNA, one strand shown
# T4 sequence: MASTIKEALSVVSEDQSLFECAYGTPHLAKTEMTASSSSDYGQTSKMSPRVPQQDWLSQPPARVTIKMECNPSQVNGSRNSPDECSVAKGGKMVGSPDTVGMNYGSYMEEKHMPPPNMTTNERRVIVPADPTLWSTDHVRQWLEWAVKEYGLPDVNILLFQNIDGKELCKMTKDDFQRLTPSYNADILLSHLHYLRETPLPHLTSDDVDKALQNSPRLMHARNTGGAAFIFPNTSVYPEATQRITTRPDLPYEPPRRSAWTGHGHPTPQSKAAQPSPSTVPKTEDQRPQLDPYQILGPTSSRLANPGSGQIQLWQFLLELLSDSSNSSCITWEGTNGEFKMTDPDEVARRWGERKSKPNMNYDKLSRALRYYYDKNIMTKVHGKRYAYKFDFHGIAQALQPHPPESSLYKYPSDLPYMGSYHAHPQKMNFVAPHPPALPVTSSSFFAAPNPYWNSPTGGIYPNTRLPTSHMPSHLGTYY
# Method in brief: as §1
# ELF1 = ELF1 (Homo sapiens, UniProt P32519 1-619); details: protein: recombinant; tags: N-terminal GST; dsDNA, one strand shown
# Sequence of ELF1 (P32519 whole entry): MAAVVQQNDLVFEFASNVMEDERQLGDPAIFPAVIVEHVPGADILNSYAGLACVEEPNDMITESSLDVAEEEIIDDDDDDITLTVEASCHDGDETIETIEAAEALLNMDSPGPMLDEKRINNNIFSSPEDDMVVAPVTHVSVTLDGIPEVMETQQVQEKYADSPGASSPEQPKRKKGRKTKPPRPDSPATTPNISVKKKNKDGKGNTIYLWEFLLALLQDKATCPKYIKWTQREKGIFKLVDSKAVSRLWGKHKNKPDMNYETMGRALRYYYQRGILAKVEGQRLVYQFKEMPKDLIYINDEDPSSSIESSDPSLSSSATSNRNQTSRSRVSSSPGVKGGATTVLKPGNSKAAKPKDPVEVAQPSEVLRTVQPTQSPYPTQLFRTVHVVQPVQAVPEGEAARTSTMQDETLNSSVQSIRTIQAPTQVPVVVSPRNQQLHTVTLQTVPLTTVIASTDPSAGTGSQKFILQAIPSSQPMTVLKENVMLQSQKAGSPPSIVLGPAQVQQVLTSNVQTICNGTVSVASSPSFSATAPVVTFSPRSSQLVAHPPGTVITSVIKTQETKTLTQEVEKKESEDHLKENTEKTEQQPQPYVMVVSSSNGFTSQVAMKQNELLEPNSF
# Method in brief: as §1
# EHF = biological target: T5, EHF (Homo sapiens, UniProt Q9NZC4 1-300); details: protein: recombinant; tags: N-terminal GST; dsDNA, one strand shown
# T5 sequence: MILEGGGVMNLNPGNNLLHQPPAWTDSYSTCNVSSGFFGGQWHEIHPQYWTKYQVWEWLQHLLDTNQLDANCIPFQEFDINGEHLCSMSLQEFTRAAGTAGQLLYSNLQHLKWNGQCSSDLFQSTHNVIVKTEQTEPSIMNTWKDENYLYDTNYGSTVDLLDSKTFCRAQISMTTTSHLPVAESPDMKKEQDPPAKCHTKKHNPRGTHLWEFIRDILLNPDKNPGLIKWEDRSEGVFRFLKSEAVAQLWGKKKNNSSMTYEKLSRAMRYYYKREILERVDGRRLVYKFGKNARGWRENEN
# Method in brief: as §1
# SPI1 = SPI1 (Homo sapiens, UniProt P17947 1-270); details: protein: recombinant; tags: N-terminal GST; dsDNA, one strand shown
# Method in brief: as §1
# SPIB = SPIB (Homo sapiens, UniProt Q01892 1-262); details: protein: recombinant; tags: N-terminal GST; dsDNA, one strand shown
# Sequence of SPIB (Q01892 whole entry): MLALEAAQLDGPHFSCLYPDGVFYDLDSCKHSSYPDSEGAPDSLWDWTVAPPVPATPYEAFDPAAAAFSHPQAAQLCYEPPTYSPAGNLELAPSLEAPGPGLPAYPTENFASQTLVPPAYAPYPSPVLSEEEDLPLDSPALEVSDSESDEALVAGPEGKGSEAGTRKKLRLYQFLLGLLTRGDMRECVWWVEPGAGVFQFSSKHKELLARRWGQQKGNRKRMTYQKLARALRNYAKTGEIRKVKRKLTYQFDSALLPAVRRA
# Method in brief: as §1
# ELK3 = biological target: T6, ELK3 (Homo sapiens, UniProt P41970 1-407); details: protein: recombinant; tags: N-terminal GST; dsDNA, one strand shown
# T6 sequence: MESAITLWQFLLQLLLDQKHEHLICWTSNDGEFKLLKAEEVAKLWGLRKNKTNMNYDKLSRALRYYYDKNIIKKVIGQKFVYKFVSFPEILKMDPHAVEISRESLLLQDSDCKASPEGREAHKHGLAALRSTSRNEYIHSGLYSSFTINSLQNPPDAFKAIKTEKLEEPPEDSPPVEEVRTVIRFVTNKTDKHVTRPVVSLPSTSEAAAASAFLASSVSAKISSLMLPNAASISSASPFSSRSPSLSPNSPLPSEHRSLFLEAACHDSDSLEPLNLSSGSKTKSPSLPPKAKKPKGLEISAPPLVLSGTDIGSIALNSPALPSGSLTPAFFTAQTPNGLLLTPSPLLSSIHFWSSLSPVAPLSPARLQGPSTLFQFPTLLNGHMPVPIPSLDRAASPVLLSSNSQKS
# Method in brief: as §1
# FEV = biological target: T7, FEV (Homo sapiens, UniProt Q99581 1-238); details: protein: recombinant; tags: N-terminal GST; dsDNA, one strand shown
# T7 sequence: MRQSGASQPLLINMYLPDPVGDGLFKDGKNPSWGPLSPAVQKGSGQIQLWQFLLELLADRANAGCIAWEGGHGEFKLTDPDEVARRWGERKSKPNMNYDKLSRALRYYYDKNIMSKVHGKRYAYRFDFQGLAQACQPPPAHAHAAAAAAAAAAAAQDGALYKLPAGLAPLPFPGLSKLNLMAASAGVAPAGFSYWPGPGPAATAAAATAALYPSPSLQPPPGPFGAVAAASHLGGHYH
# Method in brief: as §1
# ETV5 = ETV5 (Homo sapiens, UniProt P41161 1-510); details: protein: recombinant; tags: N-terminal GST; dsDNA, one strand shown
# Sequence of ETV5 (P41161 whole entry): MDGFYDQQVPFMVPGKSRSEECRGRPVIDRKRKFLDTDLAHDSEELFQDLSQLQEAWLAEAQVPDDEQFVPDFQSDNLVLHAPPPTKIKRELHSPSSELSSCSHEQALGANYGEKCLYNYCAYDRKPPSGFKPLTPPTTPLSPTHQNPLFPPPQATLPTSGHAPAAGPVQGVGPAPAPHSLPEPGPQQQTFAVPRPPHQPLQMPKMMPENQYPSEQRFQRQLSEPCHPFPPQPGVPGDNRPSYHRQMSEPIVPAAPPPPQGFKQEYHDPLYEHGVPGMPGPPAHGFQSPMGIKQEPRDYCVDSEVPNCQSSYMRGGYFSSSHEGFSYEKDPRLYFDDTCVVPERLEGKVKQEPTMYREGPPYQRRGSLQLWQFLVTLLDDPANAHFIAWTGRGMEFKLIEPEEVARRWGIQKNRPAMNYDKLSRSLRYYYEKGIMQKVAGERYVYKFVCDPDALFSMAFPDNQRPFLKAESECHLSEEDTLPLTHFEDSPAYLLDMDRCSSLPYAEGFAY
# Method in brief: as §1
# HSF1 = HSF1 (Homo sapiens, UniProt Q00613 1-529); details: protein: recombinant; tags: N-terminal GST; chain copies: 3; dsDNA, one strand shown
# Sequence of HSF1 (Q00613 whole entry): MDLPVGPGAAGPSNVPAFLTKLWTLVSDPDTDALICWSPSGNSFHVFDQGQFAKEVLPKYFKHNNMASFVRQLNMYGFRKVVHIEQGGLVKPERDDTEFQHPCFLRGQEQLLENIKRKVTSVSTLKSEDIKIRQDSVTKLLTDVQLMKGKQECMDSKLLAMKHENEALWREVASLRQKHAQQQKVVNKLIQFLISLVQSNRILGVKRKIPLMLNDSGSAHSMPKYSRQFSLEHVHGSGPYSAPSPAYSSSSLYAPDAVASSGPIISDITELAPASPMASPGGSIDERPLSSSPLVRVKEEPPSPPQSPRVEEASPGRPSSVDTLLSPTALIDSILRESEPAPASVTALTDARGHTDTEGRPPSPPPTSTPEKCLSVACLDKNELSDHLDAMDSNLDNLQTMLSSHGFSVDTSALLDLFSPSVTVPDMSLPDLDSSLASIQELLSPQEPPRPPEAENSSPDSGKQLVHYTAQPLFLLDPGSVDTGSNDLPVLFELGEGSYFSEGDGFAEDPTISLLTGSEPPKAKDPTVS
# Method in brief: as §1
# SPIC = biological target: T8, SPIC (Homo sapiens, UniProt Q8N5J4 1-248); details: protein: recombinant; tags: N-terminal GST; dsDNA, one strand shown
# T8 sequence: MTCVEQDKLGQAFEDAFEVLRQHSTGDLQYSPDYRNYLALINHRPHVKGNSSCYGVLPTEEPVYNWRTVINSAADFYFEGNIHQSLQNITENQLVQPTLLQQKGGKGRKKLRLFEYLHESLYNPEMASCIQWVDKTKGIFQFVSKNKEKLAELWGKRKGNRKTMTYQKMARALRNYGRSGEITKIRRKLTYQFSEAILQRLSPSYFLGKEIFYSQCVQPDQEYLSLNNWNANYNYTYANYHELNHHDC
# Method in brief: as §1
# ELF4 = ELF4 (Homo sapiens, UniProt Q99607 1-663); details: protein: recombinant; tags: N-terminal GST; dsDNA, one strand shown
# Sequence of ELF4 (Q99607 whole entry): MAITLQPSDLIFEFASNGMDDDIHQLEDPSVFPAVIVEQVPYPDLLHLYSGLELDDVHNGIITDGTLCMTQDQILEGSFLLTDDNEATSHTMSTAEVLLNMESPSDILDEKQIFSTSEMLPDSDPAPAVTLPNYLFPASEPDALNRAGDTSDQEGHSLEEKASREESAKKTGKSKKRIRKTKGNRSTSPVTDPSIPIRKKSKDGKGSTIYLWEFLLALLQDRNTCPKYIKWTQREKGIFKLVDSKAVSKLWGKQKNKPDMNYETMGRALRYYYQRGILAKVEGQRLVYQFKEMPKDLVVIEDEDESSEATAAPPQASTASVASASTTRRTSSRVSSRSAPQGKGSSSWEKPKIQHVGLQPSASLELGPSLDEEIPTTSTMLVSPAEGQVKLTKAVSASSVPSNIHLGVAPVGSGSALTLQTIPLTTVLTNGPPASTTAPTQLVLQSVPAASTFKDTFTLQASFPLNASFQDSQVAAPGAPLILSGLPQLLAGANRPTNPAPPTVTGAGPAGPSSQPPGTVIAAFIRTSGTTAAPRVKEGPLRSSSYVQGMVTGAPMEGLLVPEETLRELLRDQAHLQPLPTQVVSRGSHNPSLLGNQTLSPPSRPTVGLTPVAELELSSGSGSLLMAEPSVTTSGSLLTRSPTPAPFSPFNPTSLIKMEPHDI
# Method in brief: as §1
# ELK4 = biological target: T9, ELK4 (Homo sapiens, UniProt P28324-2 1-405); details: protein: recombinant; tags: N-terminal GST; dsDNA, one strand shown
# T9 sequence: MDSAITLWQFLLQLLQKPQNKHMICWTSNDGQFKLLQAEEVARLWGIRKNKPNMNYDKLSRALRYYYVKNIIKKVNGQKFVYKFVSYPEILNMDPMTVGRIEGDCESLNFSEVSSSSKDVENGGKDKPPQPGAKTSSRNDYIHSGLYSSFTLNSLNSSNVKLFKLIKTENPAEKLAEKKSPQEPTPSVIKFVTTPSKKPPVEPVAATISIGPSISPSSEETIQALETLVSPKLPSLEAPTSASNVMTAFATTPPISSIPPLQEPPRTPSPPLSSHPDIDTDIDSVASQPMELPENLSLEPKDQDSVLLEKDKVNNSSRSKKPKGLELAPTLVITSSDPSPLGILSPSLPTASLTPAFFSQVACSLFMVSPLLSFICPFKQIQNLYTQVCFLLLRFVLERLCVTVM
# Method in brief: as §1
# ETV2 = biological target: T10, ETV2 (Homo sapiens, UniProt O00321 1-342); details: protein: recombinant; tags: N-terminal GST; dsDNA, one strand shown
# T10 sequence: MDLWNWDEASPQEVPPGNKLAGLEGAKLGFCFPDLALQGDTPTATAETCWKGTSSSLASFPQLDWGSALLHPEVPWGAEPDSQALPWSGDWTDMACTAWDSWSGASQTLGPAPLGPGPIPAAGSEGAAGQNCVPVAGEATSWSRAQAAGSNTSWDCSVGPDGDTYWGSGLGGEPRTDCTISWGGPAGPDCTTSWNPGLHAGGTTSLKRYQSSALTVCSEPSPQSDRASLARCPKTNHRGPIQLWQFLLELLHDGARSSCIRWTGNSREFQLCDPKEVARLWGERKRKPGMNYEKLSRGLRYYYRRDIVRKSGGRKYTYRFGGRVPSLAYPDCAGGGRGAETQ
# Method in brief: as §1
# ELF3 = biological target: T11, ELF3 (Homo sapiens, UniProt P78545 1-371); details: protein: recombinant; tags: N-terminal GST; dsDNA, one strand shown
# T11 sequence: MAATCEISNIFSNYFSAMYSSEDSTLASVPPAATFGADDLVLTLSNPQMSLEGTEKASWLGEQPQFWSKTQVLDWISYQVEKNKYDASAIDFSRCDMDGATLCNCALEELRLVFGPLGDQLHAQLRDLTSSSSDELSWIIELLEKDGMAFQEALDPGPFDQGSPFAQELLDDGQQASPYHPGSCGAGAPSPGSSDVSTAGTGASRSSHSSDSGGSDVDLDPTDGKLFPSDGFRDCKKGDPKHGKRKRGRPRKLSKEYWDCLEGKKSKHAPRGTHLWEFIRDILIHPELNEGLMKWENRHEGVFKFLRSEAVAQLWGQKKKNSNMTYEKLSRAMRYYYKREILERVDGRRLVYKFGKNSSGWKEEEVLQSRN
# Method in brief: as §1
# ETV1 = ETV1 (Homo sapiens, UniProt P50549 1-477); details: protein: recombinant; tags: N-terminal GST; dsDNA, one strand shown
# Sequence of ETV1 (P50549 whole entry): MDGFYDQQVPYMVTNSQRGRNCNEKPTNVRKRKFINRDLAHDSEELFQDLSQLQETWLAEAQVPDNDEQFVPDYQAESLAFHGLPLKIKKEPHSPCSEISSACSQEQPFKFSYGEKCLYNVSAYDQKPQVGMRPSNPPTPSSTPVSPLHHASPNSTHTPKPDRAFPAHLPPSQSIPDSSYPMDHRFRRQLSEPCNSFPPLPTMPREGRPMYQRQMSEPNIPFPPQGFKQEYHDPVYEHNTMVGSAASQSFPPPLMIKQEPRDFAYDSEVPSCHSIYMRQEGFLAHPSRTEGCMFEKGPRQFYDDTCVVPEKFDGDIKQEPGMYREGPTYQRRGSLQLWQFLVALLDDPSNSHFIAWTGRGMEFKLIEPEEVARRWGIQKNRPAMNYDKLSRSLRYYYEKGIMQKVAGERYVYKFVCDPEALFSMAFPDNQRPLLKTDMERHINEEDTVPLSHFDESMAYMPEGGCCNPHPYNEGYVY
# Method in brief: as §1
sequence,measurement,setting,value
GTTCAC,binding signal,FLI1,"1.23 fold enrichment (6-mer frequency, TF over GST control)"
same,binding signal,ELK1,"1.23 fold enrichment (6-mer frequency, TF over GST control)"
same,binding signal,GABPA,"1.32 fold enrichment (6-mer frequency, TF over GST control)"
same,binding signal,ERG,"1.21 fold enrichment (6-mer frequency, TF over GST control)"
same,binding signal,ELF1,"1.16 fold enrichment (6-mer frequency, TF over GST control)"
same,binding signal,EHF,"1.13 fold enrichment (6-mer frequency, TF over GST control)"
same,binding signal,SPI1,"1.18 fold enrichment (6-mer frequency, TF over GST control)"
same,binding signal,SPIB,"1.19 fold enrichment (6-mer frequency, TF over GST control)"
same,binding signal,ELK3,"1.18 fold enrichment (6-mer frequency, TF over GST control)"
same,binding signal,FEV,"1.3 fold enrichment (6-mer frequency, TF over GST control)"
same,binding signal,ETV5,"1.2 fold enrichment (6-mer frequency, TF over GST control)"
same,binding signal,HSF1,"1.06 fold enrichment (6-mer frequency, TF over GST control)"
same,binding signal,SPIC,"1.09 fold enrichment (6-mer frequency, TF over GST control)"
same,binding signal,ELF4,"1.25 fold enrichment (6-mer frequency, TF over GST control)"
same,binding signal,ELK4,"1.29 fold enrichment (6-mer frequency, TF over GST control)"
same,binding signal,ETV2,"1.22 fold enrichment (6-mer frequency, TF over GST control)"
same,binding signal,ELF3,"1.12 fold enrichment (6-mer frequency, TF over GST control)"
same,binding signal,ETV1,"1.19 fold enrichment (6-mer frequency, TF over GST control)"
